The molecules below were run against Glucose transporter (Leishmania mexicana) (UniProt O61059) (assay: ST_JUDE_LEISH: Cytotoxicity at 2uM final concentration against transgenic Leishmania Mexicana promastigotes LmGT2 that are glucose transport deficient and complemented with the L. Mexicana glucose transporter 2. Activity is measured by DNA content using SYBR green in vitro).
Type: functional

Going from `N#Cc1ccc(-c2ccc(C(=O)NCCCCN3CCC(c4cc(Br)c5c(c4OCC(N)=O)CCCC5)CC3)cc2)cc1` to `CC(C)Cc1ccc(N2CCN(CCCCNC(=O)c3ccc(NC(=O)c4ccc(Cl)c(Cl)c4)cc3)CC2)cc1`, the inhibition rises from -0.04% to 0.21%.

Going from `CCNc1cc(C(=O)N[C@@H](Cc2ccccc2)[C@H](O)CNC23CCC(CC2)C3)cc(N2CCCCS2(=O)=O)c1` to `CCCN(CCC)C(=O)c1cc(C(=O)N[C@@H](Cc2ccccc2)[C@H](O)CNCc2cccc(C(F)(F)F)c2)cc(N2CCCCS2(=O)=O)c1`, the inhibition falls from 3.19% to -0.16%.

Going from `O=C(/C=C/c1ccc(Cl)c(Cl)c1)NCCCCCN1CCC(NC(=O)Nc2cc(F)cc(F)c2)CC1` to `O=C(/C=C/c1ccc(Cl)c(Cl)c1)NCCCCCN1CCC(CCNC(=O)C2(c3ccc(Cl)cc3)CC2)CC1`, the inhibition falls from 4.15% to 3.58%.

Compared with `Cc1nc2nc(N)nc(N)c2c(C)c1Cc1ccccc1`, `COc1cc2nc(NCCc3ccccc3)nc(NCCCc3ccccc3)c2cc1OC` is higher in inhibition: 1.2% for the first, 2.36% for the second.

Compared with `CCCCCCCCCC(=O)NCC1CC(Br)=NO1` (stereo not given), `CCCCCCc1cc2cc(-c3csc(C=Cc4ccccc4)n3)c(=O)oc2cc1O` is higher in inhibition: -1.46% for the first, 9.7% for the second.

Going from `O=C1NC(C(=O)Nc2ccccc2)C(c2ccccc2)S1` (stereo not given) to `O=C(NC1CC1)c1ccc2cc(C(=O)N3Cc4ccccc4C(c4ccccc4)C3)ccc2c1` (stereo not given), the inhibition falls from -0.52% to -1.42%.

First: COC(=O)c1ccc(CCC(C)NCC(O)c2cccc(C(F)(F)F)c2)cc1 (stereo not given)
Second: CCN(CC)CCNc1nccc(N(C)c2ccc(NC(=O)Nc3cc(C(F)(F)F)ccc3F)cc2)n1
The inhibition of the first is higher: 3.23% for the first, 0.26% for the second.

Compared with `Cc1cccc2nc(-c3ccc(-c4cccc(NC(=O)C(=O)c5cccn5C)c4)cc3)[nH]c12`, `CN1CCCN(Cc2cccc(-c3cccc(NC(=O)c4ccc(Cl)cc4)c3)c2)CC1` is higher in inhibition: 2.29% for the first, 3.68% for the second.

Going from `Cc1nc2ccc(-c3ccc(OC(F)(F)F)cc3)cc2c(O)c1C#N` to `Cc1ccc(C(C#N)c2ccc3c(C(F)(F)F)cc(C(F)(F)F)nc3n2)cc1` (stereo not given), the inhibition rises from -1.44% to 4.34%.

Going from `Nc1cc(-c2ccc(Br)cc2O)nc2ccccc12` to `Nc1ncc(-c2cn[nH]c2)cc1-c1nc2ccc(Cl)cc2[nH]1`, the inhibition rises from 2.06% to 3.89%.

Going from `CC[C@H]1CN(Cc2ccco2)CC[C@H]1CCCc1ccnc2ccc(O)cc12` to `COc1cc2c(Nc3cccc(NC(=O)c4ccccc4)c3)ncnc2cc1OCCCN1CCOCC1`, the inhibition falls from 4.42% to 0.27%.

First: Cc1nc(-c2cccc(Nc3ccnc4cc(-c5nccs5)ccc34)c2)no1
Second: c1cncc(Oc2ccc(Nc3ccnc4cc(-c5cccc(CN6CCCCC6)c5)ccc34)cc2)c1
The inhibition of the first is higher: 2.74% for the first, 2.68% for the second.

First: O=C(NCC(NCCCNc1cc(=O)c2ccccc2[nH]1)c1cc(Br)cc(Br)c1)C1=CCCC1 (stereo not given)
Second: CN1CCCC1CCOc1ccc2c(c1)N(C(=O)Nc1cc(Br)cc(C(F)(F)F)c1)CC2 (stereo not given)
The inhibition of the first is higher: 5.79% for the first, -2.02% for the second.

First: Cc1cnc(Nc2cccc(CCN3CCOCC3)c2)nc1NC(C)C
Second: CC(C)CN(C)c1ncnc2c1nc(-c1cncc(C#N)c1)n2CCNCc1ccccc1
The inhibition of the first is lower: 2.69% for the first, 4.39% for the second.

First: COc1cccc(CNC(=O)c2cccc(-c3cccc(CN4CCC(N5CCCC5)CC4)c3)n2)c1
Second: COc1ccc(CNC(=O)Nc2cccc(-c3csc(NC(=N)N)n3)c2)cc1
The inhibition of the first is higher: 6.93% for the first, 1.03% for the second.

Going from `CCc1c(CCNCCCCCCNCc2ccc3c(c2CC)OCO3)ccc(OC)c1OC` to `CCCCCCn1c(Sc2ccc(C#N)c([N+](=O)[O-])c2)nnc1-c1ccc(OC)cc1`, the inhibition falls from 4.01% to -3.74%.

Compared with `N#Cc1ccccc1S(=O)(=O)N1CCCC(CNC(=O)[C@H](CC2CCCCC2)NC(=O)c2cc3ccccc3s2)C1` (stereo not given in full), `COc1ccc(-c2ccc(NC(=O)c3ccc(C#N)cc3)cc2)cc1CN1CCNCC1` is higher in inhibition: 0.55% for the first, 5.48% for the second.

Going from `O=C(/C=C/c1ccc(C(F)(F)F)cc1)NCCCCCN1CCCN(C(=O)Nc2ccc(Cl)c(C(F)(F)F)c2)CC1` to `O=C(/C=C/c1ccc(C(F)(F)F)cc1)NCCCCCN1CCN(C(=O)Nc2ccc(F)c(Cl)c2)CC1`, the inhibition rises from 0.66% to 0.69%.

First: Cc1cc2nc(N=C3NC4(c5ccccn5)NC(=Nc5nc6cc(C)c(C)cc6[nH]5)NC4(c4ccccn4)N3)[nH]c2cc1C (stereo not given)
Second: N#Cc1cccc(CN(Cc2ccc(Cl)c(Cl)c2)S(=O)(=O)c2cccc([N+](=O)[O-])c2)c1
The inhibition of the first is lower: -0.63% for the first, 4.05% for the second.

Compared with `Cc1c(CNCCCNc2nc3cscc3[nH]2)sc(C(F)F)c1Br`, `CN(C)CCOc1cc(O)c2c(c1)OC(C)(C)C=C2c1cccs1` is lower in inhibition: 2.43% for the first, -0.34% for the second.

— ChEMBL document CHEMBL3433997, “St. Jude Leishmania screening dataset” (2016)
